In PubChem BioAssay (NCI):
Compounds without any hit were thinned out: in the full panel of roughly 83,000, 20% have a hit.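 Step 1: grow cells in 96-well plates. Step 2: add test compound at a single concentration. Step 3: incubate 48 h. Step 4: record percent growth.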 Active and inactive are the calls of the source. The calls were made as follows: active = growth percent below 10; inactive = the rest.

The molecules below were run on MDA-MB-468 breast (assay: NCI-60 one-dose screen, 48 h (100 = growth as untreated, 0 = no growth, -100 = all killed)). Details: 10 µM unless noted.

Structure (SMILES) | growth
CCc1c(C)c2ccc(O)c(-c3cc(-c4ccccc4)c(C#N)c(=O)[nH]3)c2oc1=O | 102% (inactive)
O=C(CN1CCN(c2ccc(Cl)cc2)CC1)N1CCN(c2nnc(-c3ccccc3)c(-c3ccccc3)n2)CC1 | 35.1% (inactive)
Nc1cccc(Cl)c1N | -21.1% (active)
CC(/C=C/c1ccccc1)=N/NC(=O)c1ccncc1 | 98.8% (inactive)
Cc1ccc(C(=O)C(Br)C(Br)c2ccccc2)cc1 (stereo not given) | 42.8% (inactive)
O=c1c(CNc2ccc(S(=O)(=O)Nc3nccs3)cc2)coc2ccccc12 | 92.9% (inactive)
C=C1SC(=Nc2c(C)cccc2C)N(c2nc(Cl)nc(Cl)n2)C12CCCCC2 | 101% (inactive)
COc1ccc2c(c1)/C(=C\c1sc(=S)[nH]c1O)C(C(=O)O)=N2 | 98.2% (inactive)
C=C(C)[C@@H]1CC[C@]2(C(=O)N[C@H](CO)Cc3ccccc3)CC[C@]3(C)[C@H](CC[C@@H]4[C@@]5(C)CCCNC(C)(C)[C@@H]5CC[C@]43C)[C@@H]12 | -90.5% (active)
COC(=O)C1(O)NC(=C(C#N)C#N)C(C#N)=C1C(=O)c1ccc(OC)c(OC)c1 (stereo not given) | 110% (inactive)
COc1cccc(C2C3=C(COC3=O)N(CCO)c3cc(OC)ccc32)c1 (stereo not given) | -13.2% (active)
COc1ccc(/C=C2/CCc3cc4ccc(OC)cc4[o+]c32)c(O)c1 | 97.1% (inactive)
CC(=NCc1ccccc1)c1ccc(O)cc1O | 118% (inactive)
NS(=O)(=O)c1ccc(N2N=C(c3ccccc3)CCC2=O)cc1 | 96.3% (inactive)
Clc1ccc(Nc2ncnc3c2sc2ncccc23)c(Cl)c1 | 22.2% (inactive)
Cc1cccc(N2CCC(=O)NC2=S)c1 | 100% (inactive)
COc1cc2c(c(OC)c1OC)C(=O)CC(c1cccc(NC(=O)c3ccccc3Br)c1)O2 (stereo not given) | 85.1% (inactive)
CN(C)CCCNc1c2ccc(Cl)cc2nc2c1oc1ccccc12 | -49.6% (active)
SCc1ccc(CS)cc1 | 111% (inactive)
Cc1nc2sc(C(=O)Nc3cccc(Br)c3)c(N)c2cc1C(O)c1ccccc1 (stereo not given) | 11.9% (inactive)

Structure (SMILES) | growth
CCN1CCN(c2cc(C(=O)Nc3nc4ccc(Oc5ccnc(C(=O)NC)c5)cc4s3)cc(C(F)(F)F)c2)CC1 | 43.3% (inactive)
COc1cc2c(cc1OCCCOC1=C=C=C(c3ccc4c(c3)c3cc(-c5ccc(OCCCOc6cc7c(cc6OC)C(=O)N6CCC[C@H]6C=N7)cc5)ccc3n4S(=O)(=O)c3ccc(C)cc3)C=C1)N=C[C@@H]1CCCN1C2=O | -17% (active)
CN(CCC#N)C(=O)Nc1ccccc1 | 109% (inactive)
COc1ccc(CN2CCC(N3CCCC3=O)c3cc(Cl)ccc32)cc1 (stereo not given) | 114% (inactive)
CCN1CCCC1CNC(=O)c1ncc(-c2ccc(C(F)(F)F)cc2)c(NC2CCCCCC2)n1 (stereo not given) | 80.8% (inactive)
O=C(CCCCCNC(=O)c1cc(=O)c(O)co1)Nc1ccccc1 | 108% (inactive)
O=C1c2ccccc2OC=C(c2ccccc2)N1CCCCN1CCCCC1 | -6.27% (active)
C[C@H]1[C@H](C)CC[C@]2(CO)CC[C@]3(C)C(=CC[C@@H]4[C@@]5(C)CCCNC(C)(C)[C@@H]5CC[C@]43C)[C@H]12 | -78.6% (active)
C=C(CC(=O)OC)C(C)=O | 102% (inactive)
N#Cc1ccc(N2Cc3cc(Cl)ccc3OC3=C2C(=O)N(Cc2ccc(F)cc2)C3=O)cc1 | -68.2% (active)
c1ccc(N2CCN(c3nncc4ccccc34)CC2)nc1 | 93.3% (inactive)
C[C@H]1[C@H](C)CC[C@]2(COC(=O)c3cccnc3)CC[C@]3(C)C(=CC[C@@H]4[C@@]5(C)CCCNC(C)(C)[C@@H]5CC[C@]43C)[C@H]12 | 42.5% (inactive)
O=C(CCn1cnc2c(cc(-c3ccccc3)n2-c2ccccc2)c1=O)Nc1ccc(F)cc1 | 78% (inactive)
CCN(CC)CCn1c2ccc(O)cc2c2sc3cc(OC)ccc3c(=O)c21 | 33.8% (inactive)
O=C(CSc1nc2ccc([N+](=O)[O-])cc2[nH]1)Nc1ccc(F)cc1 | 22.3% (inactive)
CNC(=O)c1cc(Oc2ccc3nc(NC(=O)c4ccc(CN5CCN(C)CC5)c(C(F)(F)F)c4)sc3c2)ccn1 | 52.1% (inactive)
O=c1c2c(c3ccccc3n1-c1ccccc1)NC(=S)NC2c1ccc(Cl)cc1 (stereo not given) | 115% (inactive)
C[C@@H](Oc1cc(-c2cnn(C3CCNCC3)c2)cnc1N)c1c(Cl)ccc(F)c1Cl | -79.8% (active)
CCOc1cccc(Nc2nc(N)nc3[nH]c4ccc(O)cc4c23)c1 | 8.38% (active)
Oc1ccc(O)c(-c2ccccc2)c1 | 33.2% (inactive)
